# Screen size: about 5,500 compounds; about 2,000 (36%) were called active. Not shown: some 18% with an inconclusive outcome. The list shows a part of the results. A number with no mark means an inactive call. Cut-off read from the data, not from the text of the source: active = normalized growth mostly below about 0.91 (no sharp cut-off); inconclusive = no clear call, values can overlap the other calls; inactive = mostly above about 0.92.
# Experiment: chemical genetic growth profiling, strain panel (AID 1159580);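 note: tested at 20 µM; growth read once vehicle control cultures reached saturation at 30 °C; 1 = growth at the plate median or of vehicle wells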
# Conditions: growth OD
structure (smiles),measurement,setting,value
C=CC(C)(O)CC/C=C(\C)CCC=C(C)C (stereo not drawn),normalized growth,"S. cerevisiae deletion strains, locus YKL009W, strain mrt4, stronger effect = lower value",0.952
same,normalized growth,"S. cerevisiae deletion strains, locus YKL068W, stronger effect = lower value",0.994
same,normalized growth,"S. cerevisiae deletion strains, locus YKL085W, strain MDH1 (second series), stronger effect = lower value",0.996
same,normalized growth,"S. cerevisiae deletion strains, locus YKL085W, strain MDH1, stronger effect = lower value",0.996
same,normalized growth,"S. cerevisiae deletion strains, locus YKL160W, strain elf1, stronger effect = lower value",0.903
same,normalized growth,"S. cerevisiae deletion strains, locus YKL190W, strain CNB1, stronger effect = lower value",0.97
same,normalized growth,"S. cerevisiae deletion strains, locus YKR001C, strain vps1, stronger effect = lower value",1
same,normalized growth,"S. cerevisiae deletion strains, locus YKR026C, strain gcn3, stronger effect = lower value",0.951
same,normalized growth,"S. cerevisiae deletion strains, locus YKR091W, strain srl3, stronger effect = lower value",0.97
same,normalized growth,"S. cerevisiae deletion strains, locus YLL001W, strain dnm1, stronger effect = lower value",0.978
same,normalized growth,"S. cerevisiae deletion strains, locus YLL026W, stronger effect = lower value",0.972
same,normalized growth,"S. cerevisiae deletion strains, locus YLL041C, strain sdh2, stronger effect = lower value",0.973
same,normalized growth,"S. cerevisiae deletion strains, locus YLR027C, strain aat2, stronger effect = lower value",0.967
same,normalized growth,"S. cerevisiae deletion strains, locus YLR039C, strain RIC1, stronger effect = lower value",0.882
same,normalized growth,"S. cerevisiae deletion strains, locus YLR058C, strain SHM2, stronger effect = lower value",0.949
same,normalized growth,"S. cerevisiae deletion strains, locus YLR102C, strain apc9, stronger effect = lower value",1
same,normalized growth,"S. cerevisiae deletion strains, locus YLR113W, strain HOG1, stronger effect = lower value",0.868
same,normalized growth,"S. cerevisiae deletion strains, locus YLR221C, strain rsa3, stronger effect = lower value",0.9 (active)
same,normalized growth,"S. cerevisiae deletion strains, locus YLR258W, strain gsy2, stronger effect = lower value",0.966
same,normalized growth,"S. cerevisiae deletion strains, locus YLR262C, strain YPT6 (second series), stronger effect = lower value",0.842 (active)
same,normalized growth,"S. cerevisiae deletion strains, locus YLR262C, strain YPT6, stronger effect = lower value",0.926
same,normalized growth,"S. cerevisiae deletion strains, locus YLR268W, strain sec22, stronger effect = lower value",1
same,normalized growth,"S. cerevisiae deletion strains, locus YLR320W, strain mms22, stronger effect = lower value",0.846 (active)
same,normalized growth,"S. cerevisiae deletion strains, locus YLR330W, strain CHS5, stronger effect = lower value",0.925
same,normalized growth,"S. cerevisiae deletion strains, locus YLR342W, strain FKS1 (second series), stronger effect = lower value",0.878
same,normalized growth,"S. cerevisiae deletion strains, locus YLR342W, strain FKS1, stronger effect = lower value",0.974
same,normalized growth,"S. cerevisiae deletion strains, locus YLR357W, strain rsc2, stronger effect = lower value",0.81 (active)
same,normalized growth,"S. cerevisiae deletion strains, locus YLR370C, strain arc18, stronger effect = lower value",0.921
same,normalized growth,"S. cerevisiae deletion strains, locus YLR371W, strain rom2, stronger effect = lower value",0.962
same,normalized growth,"S. cerevisiae deletion strains, locus YLR384C, strain iki3, stronger effect = lower value",0.98
same,normalized growth,"S. cerevisiae deletion strains, locus YLR418C, strain cdc73, stronger effect = lower value",0.911
same,normalized growth,"S. cerevisiae deletion strains, locus YML016C, strain PPZ1, stronger effect = lower value",0.996
same,normalized growth,"S. cerevisiae deletion strains, locus YML032C, strain rad52, stronger effect = lower value",0.926
same,normalized growth,"S. cerevisiae deletion strains, locus YML120C, strain ndi1, stronger effect = lower value",0.919
same,normalized growth,"S. cerevisiae deletion strains, locus YML124C, strain tub3, stronger effect = lower value",1.01
same,normalized growth,"S. cerevisiae deletion strains, locus YMR058W, strain fet3, stronger effect = lower value",0.95
same,normalized growth,"S. cerevisiae deletion strains, locus YMR078C, strain ctf18, stronger effect = lower value",1.01
same,normalized growth,"S. cerevisiae deletion strains, locus YMR125W, strain sto1, stronger effect = lower value",0.828 (active)
same,normalized growth,"S. cerevisiae deletion strains, locus YMR129W, stronger effect = lower value",0.967
same,normalized growth,"S. cerevisiae deletion strains, locus YMR205C, strain PFK2, stronger effect = lower value",0.911
same,normalized growth,"S. cerevisiae deletion strains, locus YMR223W, strain ubp8, stronger effect = lower value",0.957
same,normalized growth,"S. cerevisiae deletion strains, locus YMR231W, strain pep5, stronger effect = lower value",0.999
same,normalized growth,"S. cerevisiae deletion strains, locus YMR307W, strain GAS1, stronger effect = lower value",0.621
same,normalized growth,"S. cerevisiae deletion strains, locus YNL067W, strain RPL9B, stronger effect = lower value",0.943
same,normalized growth,"S. cerevisiae deletion strains, locus YNL071W, strain lat1, stronger effect = lower value",0.85 (active)
same,normalized growth,"S. cerevisiae deletion strains, locus YNL153C, strain GIM3, stronger effect = lower value",0.921
same,normalized growth,"S. cerevisiae deletion strains, locus YNL183C, strain NPR1, stronger effect = lower value",0.948
same,normalized growth,"S. cerevisiae deletion strains, locus YNL209W, strain ssb2, stronger effect = lower value",0.977
same,normalized growth,"S. cerevisiae deletion strains, locus YNL233W, strain BNI4, stronger effect = lower value",0.788 (active)
same,normalized growth,"S. cerevisiae deletion strains, locus YNL248C, strain rpa49, stronger effect = lower value",0.883 (active)
same,normalized growth,"S. cerevisiae deletion strains, locus YNL250W, strain rad50, stronger effect = lower value",0.994
same,normalized growth,"S. cerevisiae deletion strains, locus YNL271C, strain bni1, stronger effect = lower value",1
same,normalized growth,"S. cerevisiae deletion strains, locus YNL298W, strain CLA4, stronger effect = lower value",0.951
same,normalized growth,"S. cerevisiae deletion strains, locus YNL307C, strain MCK1, stronger effect = lower value",1
same,normalized growth,"S. cerevisiae deletion strains, locus YNL322C, strain KRE1 (second series), stronger effect = lower value",0.993
same,normalized growth,"S. cerevisiae deletion strains, locus YNR049C, strain mso1, stronger effect = lower value",0.966
same,normalized growth,"S. cerevisiae deletion strains, locus YNR052C, strain pop2, stronger effect = lower value",0.933
same,normalized growth,"S. cerevisiae deletion strains, locus YOL006C, strain TOP1, stronger effect = lower value",0.816
same,normalized growth,"S. cerevisiae deletion strains, locus YOL012C, strain htz1",0.833
same,normalized growth,"S. cerevisiae deletion strains, locus YOL147C, strain pex11, stronger effect = lower value",0.987
same,normalized growth,"S. cerevisiae deletion strains, locus YOR001W, strain rrp6, stronger effect = lower value",0.887 (active)
same,normalized growth,"S. cerevisiae deletion strains, locus YOR061W, strain CKA2, stronger effect = lower value",0.977
same,normalized growth,"S. cerevisiae deletion strains, locus YOR069W, strain VPS5, stronger effect = lower value",0.984
same,normalized growth,"S. cerevisiae deletion strains, locus YOR070C, strain gyp1, stronger effect = lower value",0.981
same,normalized growth,"S. cerevisiae deletion strains, locus YOR080W, strain dia2, stronger effect = lower value",0.972
same,normalized growth,"S. cerevisiae deletion strains, locus YOR083W, strain WHI5, stronger effect = lower value",0.882 (active)
same,normalized growth,"S. cerevisiae deletion strains, locus YOR106W, strain vam3, stronger effect = lower value",0.881
same,normalized growth,"S. cerevisiae deletion strains, locus YOR136W, strain idh2, stronger effect = lower value",1.01
same,normalized growth,"S. cerevisiae deletion strains, locus YOR144C, strain elg1, stronger effect = lower value",0.999
same,normalized growth,"S. cerevisiae deletion strains, locus YOR184W, strain ser1, stronger effect = lower value",0.941
same,normalized growth,"S. cerevisiae deletion strains, locus YOR231W, strain MKK1, stronger effect = lower value",0.873
same,normalized growth,"S. cerevisiae deletion strains, locus YOR265W, strain rbl2, stronger effect = lower value",0.983
same,normalized growth,"S. cerevisiae deletion strains, locus YOR270C, strain vph1, stronger effect = lower value",0.757 (active)
same,normalized growth,"S. cerevisiae deletion strains, locus YOR290C, strain snf2, stronger effect = lower value",0.875
same,normalized growth,"S. cerevisiae deletion strains, locus YOR316C, strain cot1, stronger effect = lower value",0.997
same,normalized growth,"S. cerevisiae deletion strains, locus YPL051W, strain arl3, stronger effect = lower value",0.907 (active)
same,normalized growth,"S. cerevisiae deletion strains, locus YPL055C, strain LGE1, stronger effect = lower value",0.88
same,normalized growth,"S. cerevisiae deletion strains, locus YPL078C, strain atp4, stronger effect = lower value",0.863 (active)
same,normalized growth,"S. cerevisiae deletion strains, locus YPL106C, strain sse1, stronger effect = lower value",0.793 (active)
same,normalized growth,"S. cerevisiae deletion strains, locus YPL240C, strain hsp82, stronger effect = lower value",0.96
same,normalized growth,"S. cerevisiae deletion strains, locus YPL241C, strain CIN2, stronger effect = lower value",1
same,normalized growth,"S. cerevisiae deletion strains, locus YPL256C, strain CLN2, stronger effect = lower value",0.838
same,normalized growth,"S. cerevisiae deletion strains, locus YPR119W, strain clb2, stronger effect = lower value",1.02
same,normalized growth,"S. cerevisiae deletion strains, locus YPR141C, strain kar3, stronger effect = lower value",1
same,normalized growth,"S. cerevisiae deletion strains, locus YPR163C, strain tif3, stronger effect = lower value",1.02
same,normalized growth,"S. cerevisiae deletion strains, locus YPR167C, strain met16, stronger effect = lower value",0.988
same,normalized growth,"S. cerevisiae deletion strains, strain wtn01, stronger effect = lower value",0.99
same,normalized growth,"S. cerevisiae strains, strain wild type, stronger effect = lower value",0.924

# — PubChem BioAssay AID1159580 (chemical genetic matrix, 2015)
